# In PubChem BioAssay AID977606 (Broad Institute, 2014):
# In all, about 1,500 compounds went through this assay and about 430 (29%) were called active. How the calls were made is not given here. A selection follows. Results with a measured potency or affinity are listed apart.
# Test: insulin secretion activators without glucose, dose response, counter-screen for glucose-dependent insulin secretion activators, cell-based, INS-1E, Gaussia luciferase, luminescence, cherry-pick (AID 977606)
# Conditions: INS-1E Gaussia luciferase insulin secretion, no glucose, 100% = twice neutral-control luminescence; series mostly up to 35 µM
row,Structure (SMILES),outcome
1,O=C(Nc1ccc(C(=O)N2CCCC2)cc1)c1cccc(C(F)(F)F)c1,inactive
2,CCOc1ccc(CCNC(=O)COc2cc(=O)n(C)c3ccccc23)cc1OCC,inactive
3,O=S1(=O)c2ccccc2OC(COCc2ccccc2)CN1C1CC1 (configuration not stated),inactive
4,CC(C)Oc1cccc(C(=O)C2CCCN(C(=O)CCc3cnn(C)c3)C2)c1 (configuration not stated),inactive
5,COc1ccc(-c2nnc3sc(-c4cccs4)nn23)cc1OC,inactive
6,c1csc(-c2nc(NCC3CCCO3)c3ccccc3n2)c1 (configuration not stated),inactive
7,Cc1cc(NC(=O)COC(=O)c2oc3c(Cl)cccc3c2C)no1,inactive
8,COc1cc(/C=N/Nc2cc(C)nc(NS(=O)(=O)c3ccc(C)cc3)n2)ccc1O,inactive
9,CCOc1nc(NC(=O)NS(=O)(=O)Oc2ccccc2Cl)nc(-c2ccccc2)n1,inactive
10,CCOc1ccccc1CNS(=O)(=O)c1cnc[nH]1,inactive
11,Nc1nc(SCc2nc3scc(-c4ccccc4)c3c(=O)[nH]2)n[nH]1,inactive
12,CCCC(=O)Nc1ccc(N2CCN(S(C)(=O)=O)CC2)cc1,inactive
13,O=C(O)CCCNC(=O)c1nn(Cc2ccccc2)c(=O)c2ccccc12,inactive
14,C/C=C/c1ccc(OCCN2C(=O)NC(C)(C)C2=O)c(OC)c1,inactive
15,COc1ccc(C2=Nn3c(nnc3-c3ccccc3F)SC2)cc1OCC1CC1,inactive
16,CCc1onc(C)c1C(=O)Nc1ccc(N2CCOCC2)cc1,inactive
17,O=C(Nc1cccnc1Cl)C1=NN(c2ccccc2)C(=O)CC1,inactive
18,O=C(Nc1nccs1)c1cc(N2CCOCC2)nc2ccccc12,inactive
19,CS(=O)(=O)N1CCN(c2ccccc2NC(=O)c2ccco2)CC1,inactive
20,C[C@@H]1CN([C@H](C)CO)C(=O)c2cc(C3=CCCCC3)cnc2O[C@H]1CN(C)C(=O)CN1CCOCC1,inactive
21,CCNc1nc(NCC)nc(N(C)/N=C/c2ccco2)n1,inactive
22,COc1cc(NC(=O)c2c(-c3ccccc3Cl)noc2C)c2ncccc2c1,inactive
23,CCc1ccc(N(C2C=CS(=O)(=O)C2)S(=O)(=O)c2ccccc2)cc1 (configuration not stated),inactive

row,Structure (SMILES),outcome
1,COc1ccc(CCNC(=O)Cc2ccc3c(c2)OCO3)cc1OC,inactive
2,COc1ccc(CC(=O)c2ccc(OC)c(OC)c2)cc1,inactive
3,COc1ccc(C(=O)NCC(=O)OCC(=O)NC2CCCCCC2)cc1OC,inactive
4,COC(=O)C1C(=O)NC(SC)=C(C#N)C1c1ccccc1 (configuration not stated),inactive
5,COc1cccc(CNC(=O)N[C@@H](CC(C)C)C(=O)O)c1,inactive
6,COc1ccc(C2N(c3ccccc3)C(=O)C2(F)F)cc1OC (configuration not stated),inactive
7,COC(=O)C1=C(C)NC(=S)NC1c1cccc(OC)c1 (configuration not stated),inactive
8,Cc1cccc(C2N=C(N)Nc3nc4ccccc4n32)c1 (configuration not stated),inactive
9,CCOc1ccc(C(=O)NCC(=O)Nc2cc(C)ccn2)cc1OCC,inactive
10,CCCN(Cc1nnc(-c2ccccc2Cl)o1)C(=O)c1cc2ccccc2o1,inactive
11,c1ccc2nc3c(nc2c1)c1ccccc1n3CCN1CCOCC1,inactive
12,COc1ccc(CCN(C)C(=O)C(CCSC)NC(=O)c2ccco2)cc1OC (configuration not stated),inactive
13,CC(=O)Nc1ccc(S(=O)(=O)Nc2ccc3c(c2)n(C)c(=O)n3C)c(C)c1,inactive
14,COc1nc(N2CCOCC2)nc(-n2cccc2)n1,inactive
15,COc1ccc(S(=O)(=O)N(C)c2ccc(C(=O)NCC3CCCO3)cc2)cc1OC (configuration not stated),inactive
16,COc1ccc(-c2nc(CCNC(=O)c3ccco3)cs2)cc1OC,inactive
17,Cc1ccnc(NC(=O)CNC(=O)c2ccco2)c1,inactive
18,CCC(=O)Nc1cc2nn(-c3ccc(OC)cc3)nc2cc1C,inactive
19,CCOc1cc(NC(=O)c2ccco2)c(OCC)cc1NC(=O)c1cc(OC)c(OC)c(OC)c1,inactive
20,COc1ccc(-c2c(NC(=O)c3ccco3)oc3ccc(Cl)cc3c2=O)cc1,inactive
21,Cc1ccc(C2(C)NC(=O)N(CC(=O)Nc3ccc(-c4nc5ccc(C)cc5s4)cc3)C2=O)cc1 (configuration not stated),inactive
22,COc1ccc(S(=O)(=O)N2CCCCC2)cc1NC(=O)C1CC1C (configuration not stated),inactive
23,CC(Oc1ccc2c3c(c(=O)oc2c1)CCCC3)C(=O)NCc1cccnc1 (configuration not stated),inactive

row,Structure (SMILES),outcome
1,Cc1ccc(Nc2ncnc3sccc23)c(C)c1,inactive
2,O=C(CN1C(=O)NC(Cc2c[nH]c3ccccc23)C1=O)NCCc1ccccc1 (configuration not stated),inactive
3,O=C(Nc1ccc(NC(=O)c2cccs2)cc1)c1ccc(Br)o1,inactive
4,O=C(Nc1nnc(CCS(=O)(=O)c2ccc3ccccc3c2)s1)c1cccs1,inactive
5,CS(=O)(=O)N1CCCCC1c1cc(C(=O)Nc2cccc(C#N)c2)no1 (configuration not stated),inactive
6,CN(c1ccc(F)cc1)S(=O)(=O)c1ccc(Cl)c(C(=O)NCC2CCCO2)c1 (configuration not stated),inactive
7,Cc1cc(C)nc(NC(=O)c2ccc(Cl)cc2Cl)n1,inactive
8,COc1cc(Cl)c(C)cc1NC(=O)c1ccccc1NC(=O)CN1CCN(C(C)=O)CC1,inactive
9,O=C(CNC(=O)c1ccco1)N/N=C/c1ccc(C(=O)O)cc1,inactive
10,COCCN(CCOC)Cc1cc(=O)oc2cc(C)c(C)cc12,inactive
11,COc1cccc2cc(-c3cc(=O)oc4cc(C)c(O)cc34)oc12,inactive
12,Cc1sc2ncn(CC(=O)NCc3ccccc3)c(=O)c2c1C,inactive
13,Cc1c(OCC(=O)NCc2ccccn2)ccc2c3c(c(=O)oc12)CCCC3,inactive
14,O=C1NC(=O)C2(CCCCC2C2CCCCC2)N1 (configuration not stated),inactive
15,COc1ccccc1CNC(=O)CCS(=O)(=O)Cc1ccc(C)cc1,inactive
16,Cc1cc(C)c(CSc2nnnn2-c2ccc(C(=O)O)cc2)c(C)c1,inactive
17,CC(C)c1cc(C(C)C)n2nc(N)nc2n1,inactive
18,CN1CCSc2ccc(C(=O)Nc3cccc(F)c3)cc21,inactive
19,CC(=O)c1ccc(OCC(=O)N(C2CCCCC2)C2CCS(=O)(=O)C2)cc1 (configuration not stated),inactive
20,Cc1ccc(C(=O)N2CCN3C(=O)c4ccccc4C23c2ccccc2)cc1 (configuration not stated),inactive
21,COc1cc2cnc(-c3cccnc3)cc2cc1OC,inactive
22,Cc1ccc(S(=O)(=O)NCc2csc(-c3cccs3)n2)cc1,inactive
23,COc1cc2[nH]c(-c3ccc(C)cc3)cc(=O)c2cc1OC,inactive

row,Structure (SMILES),outcome
1,O=C(Cn1[nH]c(=O)c2ccccc2c1=O)OCC(=O)c1ccc(F)cc1,inactive
2,C=CCN(CC=C)S(=O)(=O)c1ccc(C(=O)Nc2sc3c(c2C(N)=O)CCCCC3)cc1,inactive
3,CCN(Cc1ccccc1)S(=O)(=O)c1ccccc1Br,inactive
4,CCOCCCNC(=O)c1oc2ccc3c(c2c1C)C(O)CC(C)(C)O3 (configuration not stated),inactive
5,NC(=O)c1ncn([C@@H]2O[C@H](C(=O)N[C@H](Cc3ccccc3)C(=O)O)[C@@H](O)[C@H]2O)n1,inactive
6,CCc1nc2c(OCc3ccccc3C(=O)OC)cccn2c1N(C)C(=O)c1ccncc1,inactive
7,Cc1cccc(C)c1NC(=O)C1c2ccccc2Oc2ccccc21,inactive
8,O=c1[nH]c2cc(Cl)ccc2n(CCNc2ncc(C(F)(F)F)cc2Cl)c1=O,inactive
9,O=C(c1cc(-c2ccccc2)nc2ccccc12)N1CCCC1,inactive
10,Nn1c(C2CCCCC2)nc2ccccc2c1=O,inactive
11,CNC(=O)c1cc(C(=O)c2ccccc2Br)c[nH]1,inactive
12,CSc1ccc(C(=O)C2CCCN(C(=O)c3ccc4c(c3)no[n+]4[O-])C2)cc1 (configuration not stated),inactive
13,CN(C(=O)[C@H]1O[C@@H](n2cnc(C(N)=O)n2)[C@H](O)[C@@H]1O)c1ccccc1,inactive
14,CC(=O)Nc1c(C(=O)C2CC2)oc2ccccc12,inactive
15,Cc1ccc(-c2cnc3cccnn23)cc1F,inactive
16,CCN(c1ccccc1)S(=O)(=O)c1ccc(OC)c(OC)c1,inactive
17,O=S(=O)(c1ccc(=S)[nH]c1)N1CCCCCC1,inactive
18,CCC(=O)Nc1cc(C(C)(C)C)ccc1C(C)=O,inactive
19,Cc1ccccc1C(=O)NC1CCSC1=O (configuration not stated),inactive
20,COc1ccc(C(=O)Nc2nnc(-c3cccs3)s2)cc1,inactive
21,Cc1cc2nc(-c3ccccc3O)[nH]c2cc1C,inactive
22,c1csc(CNc2nc(Oc3ccncc3)c3sccc3n2)c1,inactive
23,O=C(Cn1cc(C(F)(F)F)ccc1=O)NCC1CCCO1 (configuration not stated),inactive

row,Structure (SMILES),outcome
1,Cc1ccccc1Nc1c(-c2ccncc2)nc2ccc(Cl)cn12,inactive
2,O=C(O)c1c(NC(=O)N2CCOCC2)sc2c1CCCC2,inactive
3,O=c1c(C(c2ccccc2)c2c(O)sc3ccccc3c2=O)c(O)sc2ccccc12,inactive
4,Cn1c(=O)c2c(nc3n2CCCN3CCc2ccccc2)n(C)c1=O,inactive
5,O=C1CSC(c2ccccc2)N1c1ccc(F)cc1F (configuration not stated),inactive
6,COc1ccc(N2CC(C(=O)N3CCc4ccccc43)CC2=O)cc1 (configuration not stated),inactive
7,COc1ccc(-c2[nH]c3ccccc3c2SCCN)cc1,inactive
8,CCc1nc2c(OCCC3CCCCC3)cccn2c1N(C)C(=O)c1ccco1,inactive
9,O=C(O)CC(CC(=O)Nc1ccc(C(=O)O)cc1)c1ccccc1 (configuration not stated),inactive
10,O=C(COC(=O)c1cccnc1Cl)Nc1cc(S(=O)(=O)N2CCCCCC2)ccc1Cl,inactive
11,CC1CCN(C(=O)c2cccc(S(=O)(=O)N3CCN(c4ccccc4)CC3)c2)CC1,inactive
12,CC(=O)NN1C(=O)c2ccccc2NC1c1ccccc1O (configuration not stated),inactive
13,CN1CCN(c2ccc(CNC(=O)C3(C)Cc4c(-c5ccccc5)ccnc4O3)cc2)CC1 (configuration not stated),inactive
14,O=C(NC1CCCCC1)c1cccnc1Sc1ccccc1,inactive
15,COc1ccc(C(=O)Nc2nnc(-c3ccco3)s2)cc1,inactive
16,COc1ccc(-c2nc(-c3cccnc3)no2)cc1OC,inactive
17,CCn1nc(C)c(NC(=O)c2cnn3c(C(F)F)cc(-c4ccccc4)nc23)c1C,inactive
18,CCCc1cc(NCC2CCCO2)n2c(nc3ccccc32)c1C#N (configuration not stated),inactive
19,COc1ccc(CCN(C)C(=O)Cn2c(=O)oc3ccccc32)cc1OC,inactive
20,CCc1nnc(NC(=O)C(c2ccccc2)c2ccccc2)s1,inactive
